Experimental data taken from the supplement of paper PMC4723716.

System: Plasmodium falciparum NF54 gametocytes
Assay: viability index relative to DMSO control (fraction); higher = less gametocyte killing
Conditions: 12.5 µM, incubation time: 72 h
Method in brief: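 P. falciparum NF54 gametocytes of each stage (I–V), in serum-containing medium (0.50% gametocytemia, 1.25% hematocrit, 40 µl), were incubated with compound at 12.5 µM in 384-well plates for 72 hr at 37°C under low oxygen. Wells received 5 µl of 5 µM MitoTracker Red CMXRos for 20 min. Then 5 µl was moved into 40 µl of 500 nM dye in serum-free medium and imaged after 30 min (three fields). The viability index was the gametocyte particle count divided by the plate mean of DMSO wells.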

[1] = gametocyte stage: Stage I viability index
[2] = gametocyte stage: Stage II viability index
[3] = gametocyte stage: Stage III viability index
[4] = gametocyte stage: Stage IV viability index
[5] = gametocyte stage: Stage V viability index

SMILES | viability index [1] | viability index [2] | viability index [3] | viability index [4] | viability index [5]
COc1ccccc1N1CCN(C(CNS(=O)(=O)c2ccc(Cl)cc2)c2cccnc2)CC1 (stereo not given) | 0.188 | 0.564 | 1.04 | 0.815 | 0.912
CN(C)CCCNc1c2ccccc2nc2ccccc12 | 0.0663 | 0.0164 | 0.0835 | 0.201 | 0.231
CN(C)c1ccc(C(O)(c2ccc(N(C)C)cc2)c2ccc(N(C)C)cc2)cc1 | 0.157 | 0.0203 | 0.0948 | 0.0608 | 0.11
O=C(CSc1nccn2nc(-c3ccccc3)cc12)Nc1cc(C(F)(F)F)ccc1Cl | 0.845 | 0.896 | 0.973 | 1.08 | 1.4
COc1ccc(C=C2SC(Nc3ccccc3)=NC2=O)cc1 | 1.03 | 0.768 | 0.663 | 0.791 | 0.727
COc1cccc(O)c1CN1CCC2(CCCN(Cc3ccc(F)cc3)C2)C1 (stereo not given) | 0.0144 | 0.0986 | 0.446 | 0.602 | 0.615
Cc1ccccc1OCCSc1nc2ccc(NC(=O)c3ccccc3)cc2s1 | 0.83 | 0.863 | 0.944 | 0.835 | 0.922
CCOc1cccc(C(=O)Nc2ccc(-c3nc4ccccc4[nH]3)cc2)c1 | 0.0751 | 0.574 | 1.1 | 0.894 | 0.637
COc1ccc(C2N(C)c3ccccc3N2C)cc1 | 0.939 | 0.93 | 1.01 | 0.964 | 1.07
OC(CNCC1CCCO1)Cn1c2ccc(Cl)cc2c2cc(Cl)ccc21 (stereo not given) | 0.0685 | 0.0647 | 0.468 | 0.65 | 0.56
FC(F)(F)c1ccc(Nc2nnnc3ccccc23)cc1 | 0.604 | 0.736 | 0.921 | 0.72 | 0.868
CC(C)c1ccc(CNCC(O)c2ccccc2)cc1 (stereo not given) | 0.032 | 0.118 | 0.492 | 0.568 | 0.648
O=C(CSc1ccc2nnc(-c3cccc(F)c3)n2n1)Nc1ccc2c(c1)OCO2 | 1.01 | 1.02 | 1.16 | 1.16 | 1.37
COc1ccc(CNC2CCN(c3ccc(NC(=O)c4cccc(Cl)c4)cc3)CC2)cc1OC | 0.0586 | 0.532 | 0.652 | 0.79 | 0.758
COc1cc(-c2nc(-c3ccc(Sc4ccccc4)cc3)c(-c3ccccc3)[nH]2)cc(OC)c1O | 0.0507 | 0.0441 | 0.0529 | 0.0222 | 0.0779
O=C(Cc1ccccc1)NC(c1ccc(Cl)cc1)c1c(O)ccc2ccccc12 (stereo not given) | 0.0691 | 0.316 | 0.631 | 0.604 | 0.857
CC(C)CCNCC(O)Cn1c2ccccc2c2ccccc21 (stereo not given) | 0.0507 | 0.0691 | 0.0706 | 0.193 | 0.0779
O=C(NNc1cc(N2CCCC2)nc(N2CCCC2)n1)c1ccccc1 | 0 | 0.00749 | 0.275 | 0.516 | 0.377
Cc1ccc(C(=O)c2oc3ccc4c(C)cc(=O)oc4c3c2C)cc1 | 1.1 | 0.932 | 0.905 | 1.04 | 1.08
COc1cccc(C(=O)Nc2ccc(-c3nc4ccccc4[nH]3)cc2)c1 | 0.295 | 0.595 | 0.852 | 1.03 | 0.883
Clc1ccc2[nH]c3c(NCCCN4CCOCC4)ncnc3c2c1 | 0.0298 | 0.444 | 0.979 | 0.918 | 0.813
Oc1c2c(nc3cc(-c4ccccc4)nn13)CCCC2 | 1.07 | 0.786 | 1.07 | 0.878 | 0.879
O=C(NC1CCCC1)c1ccc(N2CCC(NCc3cccc(C(F)(F)F)c3)CC2)cc1 | 0.243 | 0.573 | 0.76 | 0.76 | 0.604
CCOC(=O)c1cnc2c(C)cccc2c1Nc1ccc(C(C)=O)cc1 | 1.16 | 0.83 | 1.06 | 1.08 | 1.03
COc1ccc(-n2ccnc2SCC(=O)Nc2cc(C)ccc2C)c(OC)c1 | 1.07 | 0.949 | 0.975 | 0.939 | 0.989
O=c1nc(C=Cc2ccc(Cl)cc2)oc2ccccc12 | 0.874 | 1.01 | 1 | 0.866 | 0.989
CCOC(=O)c1ccc2nc(-c3ccccc3)cc(O)c2c1 | 0.606 | 0.719 | 0.761 | 0.757 | 1.12
CCOC(=O)C1CCN(C(=O)CN2C(=O)c3ccccc3C2c2c[nH]c3ccccc23)CC1 (stereo not given) | 1.39 | 0.924 | 1.14 | 1.13 | 1.18
c1ccc(C2=Nc3ccccc3N=C(c3ccccc3)c3ccccc32)cc1 | 0.0839 | 0.0541 | 0.0543 | 0.123 | 0.0909
CN(C)c1ccc(N2C(N)=NC(N)=NC2(C)C)cc1 | 1.05 | 0.931 | 1.04 | 1.05 | 1.21
